Laboratory results as given in PubChem BioAssay (NCATS).
Results filed as inconclusive are left out. Calls of active or inactive are those of the source. Unless noted, the call rests on the fitted dose curve; in most records, active means well fitted curve in the direction sought with a large enough effect; inconclusive means small, poorly fitted or top-dose-only effect, or another doubt; inactive means no such curve, though single readings can be large; an effect the other way counts as inactive or inconclusive.

Assays:
[1] = target: Cytochrome P450 3A4 (Homo sapiens) (UniProt P08684); assay: qHTS for inhibitors of CYP3A4 against the NCATS DSHEA and TCM libraries (AID 1919971); further: potency means the concentration at half of the fitted maximal effect;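 on activity change, negative = inhibition: on the % scale 0 is the no-effect control and ±100 the full control effect; inhibition lowers luminescence from luciferin made by CYP3A4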
Method in brief: (§1)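 Substances were tested against enzyme with a pro-luciferin substrate; minus-enzyme wells served as background. After NADPH-initiated oxidation (30-45 min, RT), light was generated with P450-Glo reagent.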

[2] = target: Cytochrome P450 2C9 (Homo sapiens) (UniProt P11712); assay: qHTS for inhibitors of CYP2C9 against the NCATS DSHEA and TCM libraries (AID 1919973); further: potency means the concentration at half of the fitted maximal effect;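 on activity change, negative = inhibition: luminogenic pro-luciferin CYP2C9 substrate turned into luciferin with NADPH regeneration; series mostly up to about 34 µM; on the % scale 0 is the no-effect control and ±100 the full control effect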
Method in brief: as §1

[3] = target: Cytochrome P450 2C19 (Homo sapiens) (UniProt P33261); assay: qHTS for inhibitors of CYP2C19 against the NCATS DSHEA and TCM libraries (AID 1919974);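 further: luminescence from luciferin released by CYP2C19 oxidation of a pro-luciferin substrate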; further: potency means the concentration at half of the fitted maximal effect; on activity change, negative = inhibition: on the % scale 0 is the no-effect control and ±100 the full control effect
Method in brief: as §1

[4] = target: Cytochrome P450 1A2 (Homo sapiens) (UniProt P05177); assay: qHTS for inhibitors of CYPIA2 against the NCATS DSHEA and TCM libraries (AID 1919976); further: potency means the concentration at half of the fitted maximal effect
Method in brief: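 Luminescence read-out: pro-luciferin converted to D-luciferin by CYP1A2, detected with P450-Glo reagent after 30 min RT. Enzyme plus substrate got compounds for 15 min RT; NADPH regeneration solution (final 1x) started a 30-45 min reaction, light-protected.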

[5] = target: Cytochrome P450 3A4 (Homo sapiens) (UniProt P08684); assay: qHTS Assay for Inhibitors and Substrates of Cytochrome P450 3A4 (AID 884); further: nearly all actives have a fitted effect of over 50% in size; further: potency means the concentration at half of the fitted maximal effect
Method in brief: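 Luminescent readout of luciferin produced by CYP3A4 (20 nM) dealkylation of Luciferin-PPXE, 25 uM (its KM). NADPH-driven reaction ran 60 min at RT after 10 min compound preincubation; data scaled to 57 uM ketoconazole as 100% inhibition.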

[6] = target: Cytochrome P450 3A4 (Homo sapiens) (UniProt P08684); assay: qHTS Assay for Activators of Cytochrome P450 3A4 (AID 885); further: nearly all actives have a fitted effect of over 65% in size
Method in brief: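 CYP3A4 activity: Luciferin-PPXE O-dealkylation, 25uM substrate, 200mM KPO4, RT throughout. Read-out is luciferase luminescence; higher values reflect activation.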

[7] = target: Cytochrome P450 2D6 (Homo sapiens) (UniProt P10635); assay: qHTS Assay for Inhibitors and Substrates of Cytochrome P450 2D6 (AID 891); further: potency means the concentration at half of the fitted maximal effect; nearly all actives have a fitted effect of over 60% in size
Method in brief: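 Luminescent read-out of luciferin formed by 5 nM human CYP2D6 demethylating 30 uM Luciferin-ME EGE (Km level) over 60 min at room temperature after NADPH regeneration addition. Data normalized to full inhibition by 1.43 uM quinidine.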

[8] = target: Cytochrome P450 2C19 (Homo sapiens) (UniProt P33261); assay: qHTS Assay for Inhibitors and Substrates of Cytochrome P450 2C19 (AID 899); further: potency means the concentration at half of the fitted maximal effect; nearly all actives have a fitted effect of over 60% in size
Method in brief: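 5nM enzyme + 10uM Luciferin-H EGE (=KM), 50mM KPO4; cpd pin-transferred, 10 min 37C; NADPH regen, 60 min 37C; stopped w/ luciferin detection reagent, 20 min; luminescence. Normalized to 57uM ketoconazole (AC100).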

[9] = target: Dual specificity protein kinase CLK4 (Homo sapiens) (UniProt Q9HAZ1); assay: qHTS Assay for Inhibitors of CDC-like Kinase 4 (ADP-Glo Assay) (AID 1771); further: nearly all actives have a fitted effect of over 70% in size; further: potency means the concentration at half of the fitted maximal effect
Method in brief: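 25 nM Clk4, 100 uM RS peptide, 1 uM ATP (final); 2 mM MgCl2, 0.5 mM EGTA, 2.5 mM DTT, 0.01% Triton X-100; 1 hr RT. ADP-Glo readout: ATP depletion 45 min, conversion/luciferase 30 min, luminescence.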

[10] = target: Cytochrome P450 1A2 (Homo sapiens) (UniProt P05177); assay: p450-cyp1a2 (AID 410; calls by dose curve; further: potency means the concentration at half of the fitted maximal effect)
Method in brief: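 20nM CYP1A2, 100uM Luciferin-ME (=Km), 100mM KPO4; cpd 10 min RT; +NADPH regen, 60 min RT; stop/detect 20 min; luminescence. Normalized to furafylline 57 uM = full inhibition.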

[11] = Dual reporter qHTS for antagonist of Pregnane X Receptor (hPXR) against the NCATS DSHEA and TCM libraries: Fluorescence Readout (AID 1920061); further: 0% is about no effect
Method in brief: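 Antagonist mode: rifampicin 2 uM final co-added with compounds to hPXR-LucHepG2 cells for 24 h at 37C. Viability by CellTiter-Fluor, Ex/Em 405/540 nm, 1 h; reporter by ONE-Glo luminescence.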

[12] = target: Estrogen receptor (Homo sapiens) (UniProt P03372); assay: qHTS assay for small molecule antagonists of estrogen receptor alpha signaling (AID 588513; active means well fitted curve in the direction sought with a large enough effect in the signal ratio, with a control signal flat, not every such curve was filed as active; the % refers to the signal ratio; further: on the % scale 0 is the no-effect control and ±100 the full control effect)
Method in brief: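 Antagonist mode: inhibition of 0.5 nM 17-beta-estradiol-driven beta-lactamase reporter in HEK 293 ER-alpha-UAS-bla cells, 18 h at 37C, CCF4 readout after 2 h at RT. Normalised to estradiol and DMSO; titration fitted to Hill.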

[13] = target: Peroxisome proliferator-activated receptor gamma (Homo sapiens) (UniProt P37231); assay: qHTS assay for small molecule agonists of peroxisome proliferator-activated receptor gamma signaling (AID 588536; active means well fitted curve in the direction sought with a large enough effect in the signal ratio, with a control signal flat, not every such curve was filed as active; the % refers to the signal ratio;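 further: 0% = DMSO basal wells and 100% = rosiglitazone at 2 µM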)
Method in brief: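 Compound treatment: 16 h, 37 C, HEK293 GeneBLAzer cells. Detection: CCF4, 2 h RT. Values: Hill-fit EC50, efficacy as % of 2 uM rosiglitazone.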

[14] = target: Vitamin D3 receptor (Homo sapiens) (UniProt P11473); assay: qHTS assay for small molecule antagonists of vitamin D receptor signaling (AID 588541; calls by dose curve;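 further: receptor activated by calcitriol during compound treatment; series mostly up to about 77 µM; on the % scale 0 is the no-effect control and ±100 the full control effect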)
Method in brief: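 Antagonist-mode beta-lactamase reporter assay: HEK293T VDR-UAS-bla cells were exposed to titrated compound alongside 1-alpha,25-dihydroxyvitamin D3 at 3 nM final for 16 h. Values were normalized to the 50 nM agonist control and DMSO basal, with IC50 and efficacy from Hill equation fits.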

[15] = target: Vitamin D3 receptor (Homo sapiens) (UniProt P11473); assay: qHTS assay for small molecule agonists of vitamin D receptor signaling (AID 588543; calls by dose curve;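 further: 0% = DMSO basal and 100% = reference agonist control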)
Method in brief: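 Agonist-mode beta-lactamase reporter: HEK293T VDR-UAS-bla cells in charcoal-stripped 2% FBS, compound series 16 h 37 C, CCF4 2 h RT. EC50 from Hill fit, scaled against DMSO and 50 nM calcitriol control.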

Estrogen receptor (Homo sapiens), sequence (P03372 whole entry, looked up): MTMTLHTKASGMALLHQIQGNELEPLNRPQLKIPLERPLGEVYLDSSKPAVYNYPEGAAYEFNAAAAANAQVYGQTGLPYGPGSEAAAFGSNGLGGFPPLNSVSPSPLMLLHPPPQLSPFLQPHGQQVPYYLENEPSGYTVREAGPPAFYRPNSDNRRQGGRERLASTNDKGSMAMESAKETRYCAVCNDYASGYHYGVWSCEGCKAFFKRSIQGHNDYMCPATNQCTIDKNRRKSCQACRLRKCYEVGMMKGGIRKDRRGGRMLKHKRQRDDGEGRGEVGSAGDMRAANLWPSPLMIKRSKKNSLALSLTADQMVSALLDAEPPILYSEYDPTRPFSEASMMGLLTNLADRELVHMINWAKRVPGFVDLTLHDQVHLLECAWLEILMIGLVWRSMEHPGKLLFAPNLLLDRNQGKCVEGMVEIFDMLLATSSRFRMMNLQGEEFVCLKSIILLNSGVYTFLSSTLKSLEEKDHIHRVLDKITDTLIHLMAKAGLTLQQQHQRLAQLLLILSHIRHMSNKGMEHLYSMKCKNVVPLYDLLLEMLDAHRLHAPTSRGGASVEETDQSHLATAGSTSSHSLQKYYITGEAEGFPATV
Cytochrome P450 1A2 (Homo sapiens), sequence (P05177 whole entry, looked up): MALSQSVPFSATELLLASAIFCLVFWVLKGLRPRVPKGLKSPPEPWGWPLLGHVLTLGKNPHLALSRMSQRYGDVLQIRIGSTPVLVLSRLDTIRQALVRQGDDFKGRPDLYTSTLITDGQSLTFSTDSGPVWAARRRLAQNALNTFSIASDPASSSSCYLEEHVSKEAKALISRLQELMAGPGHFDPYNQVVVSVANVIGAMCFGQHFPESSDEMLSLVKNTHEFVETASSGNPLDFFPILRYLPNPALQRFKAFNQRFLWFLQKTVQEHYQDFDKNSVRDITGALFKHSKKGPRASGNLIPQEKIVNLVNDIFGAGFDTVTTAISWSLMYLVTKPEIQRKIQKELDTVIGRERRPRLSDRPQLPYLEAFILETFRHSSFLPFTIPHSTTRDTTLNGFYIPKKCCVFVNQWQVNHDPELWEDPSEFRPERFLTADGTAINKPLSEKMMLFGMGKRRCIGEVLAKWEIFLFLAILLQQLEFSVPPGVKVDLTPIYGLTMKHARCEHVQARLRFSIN
Cytochrome P450 3A4 (Homo sapiens), sequence (P08684 whole entry, looked up): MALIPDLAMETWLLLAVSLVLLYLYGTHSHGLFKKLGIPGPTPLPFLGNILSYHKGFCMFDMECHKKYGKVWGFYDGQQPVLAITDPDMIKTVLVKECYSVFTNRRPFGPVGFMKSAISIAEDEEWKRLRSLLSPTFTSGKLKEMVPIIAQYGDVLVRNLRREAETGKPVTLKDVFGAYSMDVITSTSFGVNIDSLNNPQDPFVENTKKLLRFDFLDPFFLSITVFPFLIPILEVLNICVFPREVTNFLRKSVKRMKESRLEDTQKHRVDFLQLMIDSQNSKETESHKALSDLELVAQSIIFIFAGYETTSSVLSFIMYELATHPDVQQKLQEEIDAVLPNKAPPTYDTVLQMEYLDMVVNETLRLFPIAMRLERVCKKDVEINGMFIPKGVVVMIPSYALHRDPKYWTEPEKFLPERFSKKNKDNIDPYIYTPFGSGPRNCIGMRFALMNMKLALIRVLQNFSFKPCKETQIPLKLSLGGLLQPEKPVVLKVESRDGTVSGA
Dual specificity protein kinase CLK4 (Homo sapiens), sequence (Q9HAZ1 whole entry, looked up): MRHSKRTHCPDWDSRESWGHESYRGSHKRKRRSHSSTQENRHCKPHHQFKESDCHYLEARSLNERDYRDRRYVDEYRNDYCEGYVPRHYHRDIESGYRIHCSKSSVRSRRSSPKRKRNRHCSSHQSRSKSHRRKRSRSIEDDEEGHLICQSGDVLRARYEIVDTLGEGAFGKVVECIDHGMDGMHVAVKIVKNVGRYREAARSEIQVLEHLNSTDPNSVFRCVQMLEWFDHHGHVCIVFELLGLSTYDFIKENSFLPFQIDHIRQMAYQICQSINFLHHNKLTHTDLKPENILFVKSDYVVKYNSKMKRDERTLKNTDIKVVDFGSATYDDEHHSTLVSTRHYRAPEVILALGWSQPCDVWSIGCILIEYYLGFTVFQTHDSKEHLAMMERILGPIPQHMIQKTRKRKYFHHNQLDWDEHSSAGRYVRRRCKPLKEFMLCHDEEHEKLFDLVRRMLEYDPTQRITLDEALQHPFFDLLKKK
Peroxisome proliferator-activated receptor gamma (Homo sapiens), sequence (P37231 whole entry, looked up): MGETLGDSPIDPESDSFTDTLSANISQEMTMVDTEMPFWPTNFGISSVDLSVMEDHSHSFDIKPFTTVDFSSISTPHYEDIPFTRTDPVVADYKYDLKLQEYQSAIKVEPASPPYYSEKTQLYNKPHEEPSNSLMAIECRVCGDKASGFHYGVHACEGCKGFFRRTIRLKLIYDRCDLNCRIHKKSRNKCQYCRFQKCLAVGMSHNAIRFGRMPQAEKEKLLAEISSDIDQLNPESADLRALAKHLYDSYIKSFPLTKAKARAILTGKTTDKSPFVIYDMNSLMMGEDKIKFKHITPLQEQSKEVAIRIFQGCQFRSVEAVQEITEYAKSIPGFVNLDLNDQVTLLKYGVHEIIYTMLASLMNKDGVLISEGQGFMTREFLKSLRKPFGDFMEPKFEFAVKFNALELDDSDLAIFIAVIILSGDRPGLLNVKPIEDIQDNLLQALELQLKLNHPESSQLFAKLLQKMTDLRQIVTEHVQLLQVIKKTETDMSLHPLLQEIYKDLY
Cytochrome P450 2C19 (Homo sapiens), sequence (P33261 whole entry, looked up): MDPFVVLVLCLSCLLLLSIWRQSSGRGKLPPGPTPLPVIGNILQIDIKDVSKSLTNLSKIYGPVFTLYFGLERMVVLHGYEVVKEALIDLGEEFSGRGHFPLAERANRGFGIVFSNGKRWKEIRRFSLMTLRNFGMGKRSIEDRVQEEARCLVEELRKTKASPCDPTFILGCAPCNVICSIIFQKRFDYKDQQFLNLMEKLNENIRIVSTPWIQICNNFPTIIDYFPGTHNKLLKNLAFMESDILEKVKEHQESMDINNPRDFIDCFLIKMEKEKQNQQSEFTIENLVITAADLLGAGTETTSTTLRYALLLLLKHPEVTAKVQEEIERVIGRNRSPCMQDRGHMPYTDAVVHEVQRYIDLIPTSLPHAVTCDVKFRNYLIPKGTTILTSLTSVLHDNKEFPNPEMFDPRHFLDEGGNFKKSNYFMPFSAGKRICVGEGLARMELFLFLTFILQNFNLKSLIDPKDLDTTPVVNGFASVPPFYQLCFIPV
Vitamin D3 receptor (Homo sapiens), sequence (P11473 whole entry, looked up): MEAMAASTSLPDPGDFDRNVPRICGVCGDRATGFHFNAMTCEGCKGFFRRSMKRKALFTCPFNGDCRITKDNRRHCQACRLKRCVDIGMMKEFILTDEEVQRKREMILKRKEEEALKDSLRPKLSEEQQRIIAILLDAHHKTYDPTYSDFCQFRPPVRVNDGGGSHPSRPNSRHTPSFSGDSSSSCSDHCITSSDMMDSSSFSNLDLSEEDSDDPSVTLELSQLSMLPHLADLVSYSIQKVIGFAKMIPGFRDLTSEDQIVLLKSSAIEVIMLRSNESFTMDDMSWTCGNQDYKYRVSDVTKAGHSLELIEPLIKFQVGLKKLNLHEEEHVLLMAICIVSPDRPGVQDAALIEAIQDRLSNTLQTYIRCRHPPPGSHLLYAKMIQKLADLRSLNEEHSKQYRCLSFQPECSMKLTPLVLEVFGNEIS
Cytochrome P450 2C9 (Homo sapiens), sequence (P11712 whole entry, looked up): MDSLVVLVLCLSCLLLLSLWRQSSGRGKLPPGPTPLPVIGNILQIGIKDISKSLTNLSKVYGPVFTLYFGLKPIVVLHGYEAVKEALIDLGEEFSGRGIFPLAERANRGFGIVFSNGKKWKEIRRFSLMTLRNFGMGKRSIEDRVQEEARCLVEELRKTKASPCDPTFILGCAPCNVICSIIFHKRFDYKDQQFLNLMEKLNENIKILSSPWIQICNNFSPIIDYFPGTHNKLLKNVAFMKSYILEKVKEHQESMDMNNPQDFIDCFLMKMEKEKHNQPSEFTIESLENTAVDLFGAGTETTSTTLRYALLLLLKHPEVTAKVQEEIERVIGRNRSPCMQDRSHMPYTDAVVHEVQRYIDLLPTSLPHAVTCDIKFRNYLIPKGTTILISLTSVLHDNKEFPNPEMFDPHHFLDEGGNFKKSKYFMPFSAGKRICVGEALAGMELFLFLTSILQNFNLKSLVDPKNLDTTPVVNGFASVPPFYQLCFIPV
Cytochrome P450 2D6 (Homo sapiens), sequence (P10635 whole entry, looked up): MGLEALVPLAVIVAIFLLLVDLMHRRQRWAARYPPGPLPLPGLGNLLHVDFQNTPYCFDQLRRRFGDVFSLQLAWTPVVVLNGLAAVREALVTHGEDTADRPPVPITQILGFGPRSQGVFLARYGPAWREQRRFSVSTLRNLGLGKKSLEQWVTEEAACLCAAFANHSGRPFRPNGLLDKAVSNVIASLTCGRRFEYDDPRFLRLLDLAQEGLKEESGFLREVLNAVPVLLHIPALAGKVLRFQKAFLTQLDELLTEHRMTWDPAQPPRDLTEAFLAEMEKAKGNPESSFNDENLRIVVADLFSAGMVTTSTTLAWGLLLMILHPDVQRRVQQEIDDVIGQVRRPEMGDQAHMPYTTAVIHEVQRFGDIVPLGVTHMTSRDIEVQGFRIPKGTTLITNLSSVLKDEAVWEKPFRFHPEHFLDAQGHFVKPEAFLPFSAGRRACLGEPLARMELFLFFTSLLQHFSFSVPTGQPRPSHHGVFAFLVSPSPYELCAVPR

CC(C)(O)[C@@H]1CC[C@](C)([C@@H]2[C@H](O)C[C@]3(C)C4C[C@@H](O[C@H]5O[C@@H](CO)[C@H](O)[C@@H](O)[C@@H]5O)C5C(C)(C)[C@H](O[C@H]6OC[C@H](O)[C@@H](O)[C@@H]6O)CC[C@]56CC46CC[C@@]23C)O1 (stereo partly drawn)
inactive: Potency [1] | Potency [2] | Potency [3] | Potency [4]

OCCc1ccc(O)cc1
inactive: Potency [1] | Potency [2] | Potency [3] | Potency [4]

COc1ccc2[nH]cc(CCNc3ncncc3-c3ccccc3OC)c2c1
active: Potency [5] 0.126 µM | Potency [7] 1.26 µM | Potency [8] 79.4 nM | Potency [9] 25.1 µM
inactive: outcome [6]

CN(C)C(=O)c1ccc(-c2nc(N3CCOCC3)c3ccccc3n2)cc1
inactive: Potency [9]

CCNc1ncc2nc(-c3ccccc3)c(=O)n(CCC#N)c2n1
inactive: outcome [6] | Potency [9]
active: Potency [10] 3.16 µM | Potency [7] 0.501 µM

CCCCCC(=O)CC
inactive: Potency [1] | Potency [2] | Potency [3] | Potency [4] | outcome [11]

C=C/C(C)=C/C/C=C(\C)CCC=C(C)C
active: Potency [1] 28.2 µM | Potency [2] 35.5 µM | Potency [3] 31.6 µM
inactive: Potency [4] | outcome [11]

C=CC(=C)CCC=C(C)C
inactive: Potency [5] | Potency [12] | outcome [13] | outcome [14] | outcome [15] | Potency [1] | Potency [2] | Potency [3] | Potency [4] | outcome [11]

C=C1C[C@@]23CC[C@H]4[C@](C)(CCC[C@]4(C)C(=O)O[C@@H]4O[C@H](CO)[C@@H](O)[C@H](O)[C@H]4O)[C@@H]2CC[C@]1(O[C@H]1O[C@@H](CO)[C@H](O)[C@@H](O)[C@@H]1O)C3
inactive: Potency [1] | Potency [2] | outcome [11]

CC1=CCC(O)(C(C)C)CC1 (stereo not drawn)
inactive: Potency [1] | Potency [2] | Potency [3] | Potency [4] | outcome [11]

CC1(C)CC[C@]2(C(=O)O)CC[C@]3(C)C(=CCC4[C@@]5(C)CC[C@H](O)[C@@](C)(CO)C5CC[C@]43C)[C@H]2C1 (stereo partly drawn)
inactive: Potency [2] | Potency [4]

CCCCCCCCC[C@@H](O)CC(=O)CCc1ccc(O)c(OC)c1
inactive: outcome [11]
active: Potency [3] 6.31 µM

CC(=O)OC/C=C/c1ccccc1
inactive: Potency [1] | Potency [2]
active: Potency [4] 28.2 µM

C[C@@H]1CC[C@]2(C)CC[C@]3(C)C(=CC(=O)C4[C@@]5(C)CC[C@@H](O)[C@](C)(C(=O)O)C5CC[C@]43C)C2[C@H]1C (stereo partly drawn)
inactive: outcome [11]

COc1cc(/C=C/c2ccccc2)oc(=O)c1
inactive: Potency [12] | outcome [13] | outcome [14] | outcome [15] | Potency [1] | Potency [2]
active: Potency [5] 15.8 µM | Potency [4] 7.08 µM

O=C(O)c1ccccc1
inactive: Potency [5] | Potency [12] | outcome [13] | outcome [14] | outcome [15] | Potency [1] | Potency [2] | Potency [3] | Potency [4] | outcome [11]

O=C(OC[C@H]1O[C@@H](OC(=O)c2cc(O)c(O)c(O)c2)[C@H](OC(=O)c2cc(O)c(O)c(O)c2)[C@@H](OC(=O)c2cc(O)c(O)c(O)c2)[C@@H]1O)c1cc(O)c(O)c(O)c1
active: Potency [1] 12.6 µM | Potency [2] 3.16 µM | Potency [3] 3.98 µM
inactive: outcome [11]

CC(C)=CCCC(C)(OC1OC(COC2OC(CO)C(O)C2O)C(O)C(O)C1O)C1CCC2(C)C1C(O)CC1C3(C)CCC(OC4OC(CO)C(O)C(O)C4OC4OC(CO)C(O)C(O)C4O)C(C)(C)C3CCC12C (stereo not drawn)
inactive: Potency [1] | Potency [2] | Potency [3] | Potency [4] | outcome [11]

CCCCCCCCCCCCCCCCCCCCCCCCCCCCCCO
inactive: activity change, negative = inhibition [1] 9.22% [at 4.27 µM] | activity change, negative = inhibition [2] 4.8% [at 4.27 µM] | activity change, negative = inhibition [3] 9.51% [at 4.27 µM] | activity change, negative = inhibition [4] 15.7% [at 4.62 µM] | activity change, negative = inhibition [11] 2.96% [at 5 µM]

CCCCCCCC/C=C\CCCCCCCCCCCCCC(=O)O
inactive: Potency [2] | Potency [3] | Potency [4]

CC1=CC[C@H](C(C)C)C=C1
inactive: Potency [4] | outcome [11]
active: Potency [1] 35.5 µM | Potency [3] 39.8 µM

CCCCC/C=C/C(=O)CCc1ccc(O)c(OC)c1
active: Potency [1] 17.8 µM | Potency [3] 7.08 µM | Potency [4] 15.8 µM
inactive: Potency [2] | outcome [11]
